Assay results published in PubChem BioAssay.
Values without a mark were called inactive.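 The calls were made as follows, unless noted: active = RAM network inhibition above 8.4% in each of two replicates, 3 SD over the compound average; inconclusive = above 8.4% inhibition in only one replicate; inactive = 8.4% inhibition or less in each replicate.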

test: RAM pathway blockade in budding yeast – dse1pr::URA3 reporter, 5-FOA selection, pilot screen (AID 869;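 active = inhibition over a set limit, the all-compound mean plus 3 SD, in both replicate runs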;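 also: 0% = DMSO wells with no growth and 100% = 10 µM 1-NA-PP1 with full growth; RAM network block rescues cells from 5-FOA so hits raise OD615 growth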); settings: S. cerevisiae dse1pr::URA3 5-FOA growth, OD615, 2 d; at 10 µM; active compounds read high; strain carries analog-sensitive mutant Cbk1 kinase

| SMILES | inhibition |
| --- | --- |
| Cn1c(C(=O)N2CCN(c3ncccn3)CC2)cc2c(=O)n(C)c3ccccc3c21 | 1.92% |
| CC(=O)Nc1cc(NC(C)=O)c(CC(C)C)s1 | 0.44% |
| COc1ccc(Nc2cc(C)nc3nc(C)nn23)cc1Cl | -0.465% |
| O=C(NC1CCCCCC1)C1C2C=CC3(CN(Cc4cccnc4)C(=O)C13)O2 (stereo not given) | 0.18% |
| CCOC(=O)N1CCN(C(=O)CS(=O)Cc2nc(-c3cccc(C)c3)oc2C)CC1 (stereo not given) | 1.69% |
| CCOC(=O)Cc1csc(NC(=O)Nc2ccccc2)n1 | 0.665% |
| COc1ccccc1S(=O)(=O)Cc1ccc(C(=O)NCc2ccc3c(c2)OCO3)o1 | 1.9% |
| CCOC(=O)N1CCN(C(=O)c2cc3cc(Br)ccc3oc2=O)CC1 | 0.665% |
| Cn1cnnc1SCCC(=O)Nc1ccccc1 | 1.14% |
| Nc1c(C(=O)NCc2ccccc2)nnn1Cc1ccccc1 | 1.02% |
| CCC(=O)Nc1nnc(-c2ccco2)o1 | 0.105% |
| O=C1C(C=NCc2ccco2)=C(O)c2ccccc21 | 0.74% |
| CCOC(=O)c1cnc2ccc(C(=O)OC)cc2c1NCCN1CCOCC1 | 2.41% |
| O=C(CSc1oc(-c2ccco2)nc1S(=O)(=O)c1ccc(Cl)cc1)NCC1CCCO1 (stereo not given) | -0.09% |
| O=C(Cn1c(NCCCO)nc2ccccc21)c1cccs1 | 2.46% |
| O=C(C1CC(c2ccc(F)cc2)=NO1)N1CCN(Cc2ccccc2)CC1 (stereo not given) | 1.8% |
| Cc1nccn1-c1c2c(c(C#N)c3nc4ccccc4n13)CCC2 | 2.08% |
| CCOC(=O)c1ccc(N=c2sc(C(=O)OC)cc(=O)n2CCCN2CCOCC2)cc1 | 2.12% |
| Cc1ccccc1-n1c(Cn2c(=O)sc3ccccc32)nnc1SCC(=O)Nc1nccs1 | 2.25% |
| Cc1cc(S(=O)(=O)N2CCN(c3ccc(F)cc3)CC2)c(C)s1 | 1.69% |

| SMILES | inhibition |
| --- | --- |
| Cc1cccc(-n2c(Cc3cc(=O)[nH]c(=O)[nH]3)nnc2SCC(=O)NCC2CCCO2)c1 (stereo not given) | 0.535% |
| CCOc1ccccc1Nc1ncnc2c1cnn2-c1ccccc1 | 2.2% |
| CCC(C(=O)N1CC2(C)CC1CC(C)(C)C2)N1C(=O)c2ccccc2C1=O (stereo not given) | 1.57% |
| CCN(CC)S(=O)(=O)c1ccc(C2CNC(=O)C2)cc1 (stereo not given) | 1.48% |
| CC(CNCc1ccc2c(c1)OCO2)NCc1ccc2c(c1)OCO2 (stereo not given) | -0.175% |
| CCCC(c1c(C)n(C)n(-c2ccccc2)c1=O)c1c(C)n(C)n(-c2ccccc2)c1=O | 1.16% |
| CN1CCCc2cc3c(C(F)(F)F)cc(=O)oc3nc21 | 1.14% |
| O=C1CCCC2=C1C1(O)C(=O)c3ccccc3C1(O)O2 (stereo not given) | 1.28% |
| Clc1ccc(CSc2nnc(-c3cccnc3)n2Cc2ccco2)c(Cl)c1 | 2.67% |
| O=C(Cn1cc2c(n1)CCCCC2)NC1CCN(Cc2ccccc2)CC1 | 2.21% |
| CCCn1c(C(O)c2ccc3c(c2)OCO3)nc2ccccc21 (stereo not given) | 2.31% |
| Cn1c(SCC(=O)Nc2ccc(F)cc2F)nnc1-c1cccnc1 | 3.28% |
| COc1ccccc1-c1nc2n(n1)C(c1ccccc1Cl)C(C(N)=O)=C(C)N2 (stereo not given) | -0.085% |
| COc1ccc(Nc2ccc3c(c2)=NC2(CCCCC2)[N+]=3[O-])cc1 | 4.35% |
| O=C(CNS(=O)(=O)c1ccc(C(=O)N2CCCCC2)cc1)N1CCCCC1 | -0.19% |
| COc1ccccc1N1CCN(c2cc(=O)n(-c3ccc(Cl)cc3)c(=O)[nH]2)CC1 | 1.07% |
| CCCCNC(=O)CS(=O)Cc1nc(-c2cccc(C)c2)oc1C (stereo not given) | 1.14% |
| c1ccc(COc2ccc(Nc3ncnc4nc[nH]c34)cc2)cc1 | 0.435% |
| Cc1nnc(Sc2nc3c(c(=O)[nH]c(=O)n3C)n2CCc2ccccc2)s1 | 0.16% |
| CCSC1=N/C(=C\c2ccc(C(=O)O)cc2)C(=O)S1 | 1.83% |

test: RAM signaling pathway blockade in yeast – S. cerevisiae, Pdr1DBD-CYC8 efflux-inhibited sensitized strain, primary screen (AID 1298);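 also: 0% = DMSO untreated cells without growth and 100% = 10 µM 1-NA-PP1 full growth; higher means more yeast growth rescued from 5-FOA killing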; settings: S. cerevisiae cbk1-as DSE1-URA3 strain, 5-FOA growth OD615, 2 d; at 50 µM; active compounds read high

| SMILES | RAM network inhibition |
| --- | --- |
| Cn1c(C(=O)N2CCN(c3ncccn3)CC2)cc2c(=O)n(C)c3ccccc3c21 | -0.01% |
| CC(=O)Nc1cc(NC(C)=O)c(CC(C)C)s1 | 2.34% |
| COc1ccc(Nc2cc(C)nc3nc(C)nn23)cc1Cl | -0.01% |
| O=C(NC1CCCCCC1)C1C2C=CC3(CN(Cc4cccnc4)C(=O)C13)O2 (stereo not given) | 1.44% |
| CCOC(=O)N1CCN(C(=O)CS(=O)Cc2nc(-c3cccc(C)c3)oc2C)CC1 (stereo not given) | 1.11% |
| CCOC(=O)Cc1csc(NC(=O)Nc2ccccc2)n1 | 4.19% |
| COc1ccccc1S(=O)(=O)Cc1ccc(C(=O)NCc2ccc3c(c2)OCO3)o1 | 6.73% |
| CCOC(=O)N1CCN(C(=O)c2cc3cc(Br)ccc3oc2=O)CC1 | -1.94% |
| Cn1cnnc1SCCC(=O)Nc1ccccc1 | 2.5% |
| Nc1c(C(=O)NCc2ccccc2)nnn1Cc1ccccc1 | 2.99% |
| CCC(=O)Nc1nnc(-c2ccco2)o1 | 4.9% |
| O=C1C(C=NCc2ccco2)=C(O)c2ccccc21 | -0.41% |
| CCOC(=O)c1cnc2ccc(C(=O)OC)cc2c1NCCN1CCOCC1 | 2.6% |
| O=C(CSc1oc(-c2ccco2)nc1S(=O)(=O)c1ccc(Cl)cc1)NCC1CCCO1 (stereo not given) | 1.57% |
| O=C(Cn1c(NCCCO)nc2ccccc21)c1cccs1 | 0.62% |
| O=C(C1CC(c2ccc(F)cc2)=NO1)N1CCN(Cc2ccccc2)CC1 (stereo not given) | 2.3% |
| Cc1nccn1-c1c2c(c(C#N)c3nc4ccccc4n13)CCC2 | 2.4% |
| CCOC(=O)c1ccc(N=c2sc(C(=O)OC)cc(=O)n2CCCN2CCOCC2)cc1 | 2.6% |
| Cc1ccccc1-n1c(Cn2c(=O)sc3ccccc32)nnc1SCC(=O)Nc1nccs1 | 5.86% |
| Cc1cc(S(=O)(=O)N2CCN(c3ccc(F)cc3)CC2)c(C)s1 | 9.84% |

| SMILES | RAM network inhibition |
| --- | --- |
| Cc1cccc(-n2c(Cc3cc(=O)[nH]c(=O)[nH]3)nnc2SCC(=O)NCC2CCCO2)c1 (stereo not given) | -1.56% |
| CCOc1ccccc1Nc1ncnc2c1cnn2-c1ccccc1 | 5.59% |
| CCC(C(=O)N1CC2(C)CC1CC(C)(C)C2)N1C(=O)c2ccccc2C1=O (stereo not given) | 6% |
| CCN(CC)S(=O)(=O)c1ccc(C2CNC(=O)C2)cc1 (stereo not given) | -0.31% |
| CC(CNCc1ccc2c(c1)OCO2)NCc1ccc2c(c1)OCO2 (stereo not given) | 1.32% |
| CCCC(c1c(C)n(C)n(-c2ccccc2)c1=O)c1c(C)n(C)n(-c2ccccc2)c1=O | 4.48% |
| CN1CCCc2cc3c(C(F)(F)F)cc(=O)oc3nc21 | 1.82% |
| O=C1CCCC2=C1C1(O)C(=O)c3ccccc3C1(O)O2 (stereo not given) | 1.91% |
| Clc1ccc(CSc2nnc(-c3cccnc3)n2Cc2ccco2)c(Cl)c1 | 11.6% |
| O=C(Cn1cc2c(n1)CCCCC2)NC1CCN(Cc2ccccc2)CC1 | 7.63% |
| CCCn1c(C(O)c2ccc3c(c2)OCO3)nc2ccccc21 (stereo not given) | 0.88% |
| Cn1c(SCC(=O)Nc2ccc(F)cc2F)nnc1-c1cccnc1 | -0.27% |
| COc1ccccc1-c1nc2n(n1)C(c1ccccc1Cl)C(C(N)=O)=C(C)N2 (stereo not given) | -1.52% |
| COc1ccc(Nc2ccc3c(c2)=NC2(CCCCC2)[N+]=3[O-])cc1 | 6.69% |
| O=C(CNS(=O)(=O)c1ccc(C(=O)N2CCCCC2)cc1)N1CCCCC1 | 3.77% |
| COc1ccccc1N1CCN(c2cc(=O)n(-c3ccc(Cl)cc3)c(=O)[nH]2)CC1 | 7.55% |
| CCCCNC(=O)CS(=O)Cc1nc(-c2cccc(C)c2)oc1C (stereo not given) | 0.26% |
| c1ccc(COc2ccc(Nc3ncnc4nc[nH]c34)cc2)cc1 | 4.8% |
| Cc1nnc(Sc2nc3c(c(=O)[nH]c(=O)n3C)n2CCc2ccccc2)s1 | 8.3% |
| CCSC1=N/C(=C\c2ccc(C(=O)O)cc2)C(=O)S1 | 8.27% |
